Results reported in PubChem BioAssay (EPA / NIEHS).
The source made the active and inactive calls. The calls were made as follows: active = hit-call score of the fitted dose curve at least 0.9, where 1 is the maximum; inactive = score below 0.9.

Assay: APR_HepG2_MitoMembPot_1hr: Apredica 1-hour HepG2 Assay for Mitochondrial Membrane Potential (AID 2282675)
Settings: imaging, actives raise or lower the signal
Procedure: APR_HepG2_1hr is a cell-based, multiplexed-readout assay that uses HepG2, a human liver cell line, with measurements taken at 1 hour after chemical dosing in a 384-well plate.APR_HepG2_MitoMembPot_1hr is one of 10 assay component(s) measured or calculated from the APR_HepG2_1hr assay. It is designed to make measurements of dye binding, a form of membrane potential reporter, as detected with fluorescence intensity signals by HCS Fluorescent Imaging technology.Data from the assay component APR_HepG2_MitoMembPot_1hr was analyzed into 1 assay endpoint. This assay endpoint, APR_HepG2_MitoMembPot_1hr, was analyzed with bidirectional fitting relative to DMSO as the negative control and baseline of activity. Using a type of membrane potential reporter, gain or loss-of-signal activity can be used to understand changes in the signaling. Furthermore, this assay endpoint can be referred to as a primary readout, because this assay has produced multiple assay endpoints where this one serves a signaling function. To generalize the intended target to other relatable targets, this assay endpoint is annotated to the cell morphology intended target family, where the subfamily is organelle conformation.
Cells were treated with dimethyl sulfoxide (DMSO) as a solvent control at a final concentration of 0.5% v/v or with compounds in DMSO with a resulting final DMSO concentration of 0.5% v/v. Compound treatment was done at concentrations of 0.39, 0.78, 1.56, 3.12, 6.24, 12.5, 25, 50, 100, and 200 uM in duplicate on each plate. Cells were treated with compounds for 1, 24, or 72 hr. Carbonyl […] m-chloro-phenylhydrazone (CCCP) and taxol were used as positive controls for mitochondrial function and cytoskeletal stability, respectively; DMSO served as the negative control for this experiment. Cells were fixed by the direct addition of 50 uL formaldehyde in Hank's Balanced Salt Solution (HBSS) to a final concentration of 3.7%. After incubation in the fixation medium for 30 min at room temperature (293-298 K), cells were rinsed twice with HBSS and treated with cell permeabilization buffer (16 uL of 0.5% Triton X-100) for 10 min at room temperature (293-298 K) before labeling. For mitochondrial membrane potential and mitochondrial measurements, pre-fixed cells were incubated with 50 uL of MitoTracker Red CMXRos (Invitrogen) at a concentration of 250 nM for 30 min before fixation. In the remaining cases, post-fixed cells were labeled by incubation with a multiplexed mixture of primary antibodies in HBSS for 60 min at room temperature (293-298 K) to detect immunoreactivity of c-Jun (1:500), phospho-histone H3 (1:100), phospho-histone H2A.x (1:200), p53 (1:400), alpha-tubulin (1:200) and Hoechst 33342 (2 ug/mL). Cells were labeled for multiplexed imaging on two separate plates: a) Hoechst 33342, MitoTracker Red, phospho-histone H3, and alpha-tubulin, and b) Hoechst 33342, phospho-histone H2A.x, and c-Jun. A final rinse with HBSS (50 uL) was performed before analysis. The primary and secondary antibodies for the proteins were phospho-histone H3 (rabbit anti-phospho-histone H3 and FITC-donkey anti-rabbit IgG), phospho-histone H2A.x (mouse anti-phospho-histone H2A.x and FITC-donkey anti-mouse IgG), c-Jun (rabbit anti-phospho-c-Jun and Cy3-donkey anti-rabbit IgG), p53 (sheep anti-p53 and Cy5-donkey anti-sheep IgG), alpha-tubulin (mouse anti-alpha-tubulin and Cy5-donkey anti-mouse IgG). These antibodies are available as the CellCiphr HepG2 assay kit (Millipore).Digital images of each well were captured using a Cellomics ArrayScan VTI (Thermo Scientific Cellomics) (0.8 NA objective, 0.63x optical coupler, and XF-93 filter set) at 20x magnification. The images were acquired using the autofocus feature of the ArrayScan instrument, which entails the following steps. First, the camera focuses on channel 1 (Hoechst 33342), where nuclei are identified. Second, a Z offset of 1 um is used for capturing mitochondria (MitoTracker Red). […]

Row | Structure (SMILES) | outcome | AC50
1 | CSC1=N[C@@](C)(c2ccccc2)C(=O)N1Nc1ccccc1 | inactive | –
2 | COP(=O)(OC)SCn1c(=O)oc2cc(Cl)cnc21 | inactive | –
3 | O=c1ccc(=O)[nH][nH]1 | inactive | –
4 | CNC(=O)ON=C(SC)C(=O)N(C)C | inactive | –
5 | CCOP(=S)(OCC)SCCSCC | inactive | –
6 | C[N+]1(C)CCCCC1 | inactive | –
7 | Cc1cc(C2CC2)nc(Nc2ccccc2)n1 | – | 29.2 µM (active)
8 | CCOC(=O)COc1cc(-c2nn(C)c(OC(F)F)c2Cl)c(F)cc1Cl | inactive | –
9 | CSc1nc(NC(C)C)nc(NC(C)C)n1 | inactive | –
10 | CCc1cnc(C2=NC(C)(C(C)C)C(=O)N2)c(C(=O)O)c1 (stereo not given) | inactive | –
11 | CC1(C(=O)Nc2ccc(O)c(Cl)c2Cl)CCCCC1 | inactive | –
12 | CC1=NNC(=O)N(/N=C/c2cccnc2)C1 | inactive | –
13 | CC(=NC#N)N(C)Cc1ccc(Cl)nc1 | inactive | –
14 | CCCCN(CC)c1c([N+](=O)[O-])cc(C(F)(F)F)cc1[N+](=O)[O-] | inactive | –
15 | CCCCOC(=O)[C@@H](C)Oc1ccc(Oc2ccc(C#N)cc2F)cc1 | inactive | –
16 | CN(C)[C@@H]1C(=O)C(C(N)=O)=C(O)[C@@]2(O)C(=O)C3=C(O)c4c(O)cccc4[C@@](C)(O)[C@H]3[C@H](O)[C@@H]12 | inactive | –
17 | S=C1NCCN1 | inactive | –
18 | C#CC(C)(C)NC(=O)c1cc(Cl)cc(Cl)c1 | inactive | –
19 | CCOP(=S)(OCC)Oc1cc(C)nc(C(C)C)n1 | inactive | –
20 | CCCOc1nn(C(=O)NS(=O)(=O)c2ccccc2C(=O)OC)c(=O)n1C | inactive | –

Row | Structure (SMILES) | outcome | AC50
21 | CCCSP(=O)(OCC)Oc1ccc(Br)cc1Cl (stereo not given) | inactive | –
22 | C=C(C)[C@H]1Cc2c(ccc3c2O[C@@H]2COc4cc(OC)c(OC)cc4[C@@H]2C3=O)O1 | inactive | –
23 | N#CSCSC#N | inactive | –
24 | COP(=O)(OC)OC(Br)C(Cl)(Cl)Br (stereo not given) | inactive | –
25 | COc1cccc(C(=O)NN(C(=O)c2cc(C)cc(C)c2)C(C)(C)C)c1C | inactive | –
26 | O=C(O)c1cc(Oc2ccc(C(F)(F)F)cc2Cl)ccc1[N+](=O)[O-] | inactive | –
27 | C#CCC1=C(C)C(OC(=O)C2C(C=C(C)C)C2(C)C)CC1=O (stereo not given) | inactive | –
28 | CCOP(=O)(NC(C)C)Oc1ccc(SC)c(C)c1 (stereo not given) | inactive | –
29 | CNC(=O)Oc1cccc2c1OC(C)(C)O2 | inactive | –
30 | CCNc1nc(Cl)nc(NC(C)(C)C#N)n1 | inactive | –
31 | CC[C@H](C)[C@H]1O[C@]2(C=C[C@@H]1C)C[C@@H]1C[C@@H](C/C=C(\C)[C@@H](O[C@H]3C[C@H](OC)[C@@H](O[C@H]4C[C@H](OC)[C@@H](NC)[C@H](C)O4)[C@H](C)O3)[C@@H](C)/C=C/C=C3\CO[C@@H]4[C@H](O)C(C)=C[C@@H](C(=O)O1)[C@]34O)O2 | inactive | –
32 | CC(C)=CC1C(C(=O)OCN2C(=O)C3=C(CCCC3)C2=O)C1(C)C (stereo not given) | inactive | –
33 | CCC(=O)Nc1ccc(Cl)c(Cl)c1 | inactive | –
34 | CN(C)C(=O)Nc1cccc(C(F)(F)F)c1 | inactive | –
35 | O=[N+]([O-])c1cc(C(F)(F)F)c(Cl)c([N+](=O)[O-])c1Nc1ncc(C(F)(F)F)cc1Cl | – | 15 µM (active)
36 | CCOP(=O)(OCC)Oc1cc(C)nc(C(C)C)n1 | inactive | –
37 | CCc1cccc(CC)c1N(COC)C(=O)CCl | inactive | –
38 | CCc1cccc(C)c1N(C(=O)CCl)C(C)COC (stereo not given) | inactive | –
39 | CC(C)[C@H](C(=O)O[C@H](C#N)c1cccc(Oc2ccccc2)c1)c1ccc(Cl)cc1 | inactive | –
40 | COP(=O)(NC(C)=O)SC (stereo not given) | inactive | –
